Experimental data as given in PMC3795721, “Screening for Protein-DNA Interactions by Automatable DNA-Protein Interaction ELISA”.

target: AT4G31550 (Arabidopsis thaliana, UniProt Q9SV15 228-325); assay: DPI-ELISA; DPI-ELISA, streptavidin 384-well plate, 1-2 pmol biotinylated dsDNA per well, crude native E. coli extract, anti-His detection; buffer as in Brand et al. [46],; high values mean tight binding; settings: tags: C-terminal His (pET-DEST42); label: 5' biotin on forward strand; dsDNA, one strand shown
Sequence (Q9SV15 228-325): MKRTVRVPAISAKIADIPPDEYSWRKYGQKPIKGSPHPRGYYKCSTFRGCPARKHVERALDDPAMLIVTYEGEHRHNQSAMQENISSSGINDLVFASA

Sequence	binding signal [absorbance]
AAAAAATGGGGCTCTGGCCCACCGTAAAAA	0.525 ± 0.0778
AAAAAAAGTAGTTACTGCGAAAGTCTAAAA	0.675 ± 0.0778
AAAAAAACTCTCCGGGTACAATTGCAAAAA	0.605 ± 0.205
AAAAAATTGGCACACATGATCTCGGGAAAA	0.56 ± 0.113
AAAAAAGTGTGTGGCTCAGGATTCCCAAAA	0.55 ± 0.0849
AAAAAATGACCAGGCCTCGAGCAAAAA	0.665 ± 0.0636
AAAAAAGATGATTAGTAATTGCGGAAAAAA	0.75 ± 0.0849
AAAAAAAGGGTCCGGTGCATACATGTAAAA	0.57 ± 0.156
AAAAAAAGTATCAAAGCCTAGGGCTGAAAA	0.605 ± 0.205
AAAAAATTACTTCTCCCTTCCTTTGCAAAA	0.605 ± 0.163
AAAAAATAAGTAACCGAACGAAACTCAAAA	0.75 ± 0.269
AAAAAATGCTATCCGTGTCTATGCCAAAAA	0.54 ± 0.0707
AAAAAATTTGTTCGGGCTCATAACTGAAAA	0.595 ± 0.148
AAAAAATGTCGGCTGTTAGGATATCGAAAA	0.625 ± 0.0495
AAAAAACCGACCTGCACGTCGCTGCTAAAA	0.505 ± 0.106
AAAAAATGTTTTTTAGAGGTGTGCAAAAAA	0.57 ± 0.0849
AAAAAATTCTTAGTTAGATTCACCTCAAAA	0.575 ± 0.134
AAAAAAGTTTCTGCTTTCCCTTTCGTAAAA	0.665 ± 0.205
AAAAAAGAAATACCAGAAACTATCATAAAA	0.705 ± 0.219

Sequence	binding signal [absorbance]
AAAAAATTCCCAGCGTATCCGACCCGAAAA	0.535 ± 0.0778
AAAAAAAGGGTGCTATTCGTCGACACAAAA	0.63 ± 0.141
AAAAAAGGTAGTCACATTACGAGGGTAAAA	0.555 ± 0.0354
AAAAAATAGGCGTTATGGCTAACACCAAAA	0.685 ± 0.106
AAAAAAAACGTCTGGCGGGGTTGAGAAAAA	0.65 ± 0.113
AAAAAAGCTTCTCATGTTGTCTTAGGAAAA	0.695 ± 0.177
AAAAAAGTTTCCTACTTGTGTCTGTGAAAA	0.53 ± 0.0849
AAAAAAATCACGGTTCGACCTCCAGCAAAA	0.7 ± 0.127
AAAAAAAGTGGCCGCTAGTCAACTCAAAAA	3.46 ± 0.389
AAAAAAGGGCGAGCGCTGGATCCACAAAA	0.505 ± 0.106
AAAAAATCGCGAACGTACGTCCGCGGAAAA	0.51 ± 0.113
AAAAAAGTGTTAGATTGTAGTTGATAAAA	0.675 ± 0.106
AAAAAAGATTGACTCGTCTTACTCGAAAAA	3.08 ± 0.742
AAAAAAATTGTATCATACTTCAGTTGAAAA	0.61 ± 0.0707
AAAAAATTCTAACTTAGCCTATGTCCAAAA	0.695 ± 0.163
AAAAAACTGCTAATCGGTGACCCGATAAAA	0.745 ± 0.00707
AAAAAATGGAAAGACCTATACCGGTCAAAA	1.09 ± 0.17
AAAAAATATCCTATTCTAATTTATATAAAA	0.55 ± 0.113
AAAAAAACCCTGTGTCGGCCGATAAAAAA	0.58 ± 0.099
